Molecules are shown by their SMILES. In all, about 1,200 compounds went through this assay and about 210 (18%) were called active. A selection follows. Unmarked numbers belong to inactive results. No stated cut-off is given here; in the data, active means inhibition above about 30%; inactive means the rest.

This experiment is described as follows: fluorescence readout artefact check – biochemical, HTRF, uHTS, artefact control for SUMOylation inhibitor project, confirmation (AID 2069). The settings on record: HTRF interference counterscreen, at 35 µM, hits give high values.
As to `Cc1cc(C)c(S(=O)(=O)/N=C2/C=C(SCC(=O)O)C(=O)c3ccccc32)cc1C`, the inhibition is -10.7%.
On to `Nc1ccc(-c2nc3ccc(N)cc3[nH]2)cc1`, for which the inhibition is 66.3% (active).
`Cc1ccc(S(=O)(=O)NNC(=O)Nc2cccc3ccccc23)cc1`: the inhibition is 4.05%.
Consider `O=C(Nc1ccc2nc(-c3ccco3)c(-c3ccco3)nc2c1)N1CCN(c2ccccn2)CC1`, for which the inhibition was 12.2%.
For `C=CCNC(=O)c1c(N)n(-c2cccc(S(N)(=O)=O)c2)c2nc3ccccc3nc12`, the inhibition was 33% (active).
Take `N#CC1=C(N)N2C(=C(C#N)C1c1ccc(Br)cc1)Nc1ccccc12` (stereo not given): the inhibition is 7.05%.
Take `COc1ccccc1C1Nc2cccc3cccc(c23)N1`: the inhibition is -18.4%.
On to `O=c1[nH]c(Nc2ccc(F)cc2)cc2ccccc12`, for which the inhibition was 29.8%.
With `O=C(N=Nc1c(O)n(Cc2ccccc2)c2ccccc12)c1cc2ccccc2cc1O` the figure was 10.8%; with `S=c1[nH]nc(-c2ccncc2)n1/N=C/c1ccccc1Cl`, -1.75%.
As to `CCOc1ccc(-n2c(SCC(=O)Nc3ccc(CC)cc3)nc3n[nH]c(C)c3c2=N)cc1`, the inhibition is 23.6%.
For the compound `O=C1/C(=C/c2ccco2)Oc2c1ccc(O)c2CN1CCCCC1`, the inhibition is 37.6% (active).
For `COc1ccc2nc(-c3ccco3)c(-c3ccco3)nc2c1`, the inhibition is 33.1% (active).
As to `COc1cc(/C=C2\C(=O)N(CCC#N)N=C2C)c(Br)cc1OC(C)C`, the inhibition was -5.4%.
As to `C/C(=N\NC(=O)CNc1cccc2ccccc12)c1ccccc1`, the inhibition was 18%.
Turning to `Cc1ccc(-c2[nH]c(-c3ccc(C(=O)O)cc3)nc2-c2ccccc2)cc1`, the inhibition is 43.1% (active).
With `COc1ccccc1CNC(=O)COC(=O)c1cc(-c2ccco2)nc2ccccc12`, the inhibition was 12.6%.
Consider `O=C(COC(=O)c1cc(NS(=O)(=O)c2cccs2)ccc1O)Nc1cc(Cl)ccc1Cl`, for which the inhibition was 13.8%.
As for `COc1ccc(-c2cc(-c3ccccc3)n3ncnc3n2)cc1`, the inhibition was 53.7% (active).
For the compound `O=C(N/N=C/c1ccc(-c2ccc(Cl)c(C(=O)O)c2)o1)c1cc2c(ccc3ccccc32)o1`, the inhibition is 50.7% (active).
`Cc1ccc(-c2nn(-c3ccccc3)cc2/C=C2\SC(=S)N(CCCCCC(=O)O)C2=O)o1`: the inhibition is 37% (active).
`Cn1c2ccccc2c2cnn(CC(=O)Nc3ccc(Cl)cc3)c(=O)c21`: the inhibition is 15.8%.
On to `O=C(Nc1ccc2oc(-c3cccc4ccccc34)nc2c1)c1ncn[nH]1`, for which the inhibition was 16.2%.
Regarding `CCn1c2ccccc2c2c3ncc4cccn4c3ccc21`, the inhibition was 31.1% (active).
As to `CCc1ccccc1NC(=O)Nc1cccn(Cc2ccccc2F)c1=O`, the inhibition was -9.65%.
For `COc1ccccc1/C=N/NC(=O)c1ccc(CN2C(=O)c3cccc4cccc2c34)cc1`, the inhibition is 48.2% (active).
As for `Cc1c(Br)c(O)c(Br)c2sc(=O)oc12`, the inhibition is -25.6%.
Then `CCOc1ccc(/C=N/NC(=O)c2cc(-c3ccco3)nc3ccccc23)cc1`, with 15.3%; and `Cc1ccc2nsnc2c1NC(=O)c1ccc(-c2cc(Cl)ccc2Cl)o1`, with 20.6%.
For the compound `Nc1c(C(=O)N/N=C/c2cccnc2)oc2nc(-c3ccco3)cc(-c3ccco3)c12`, the inhibition is 20%.
As for `CCCCOc1ccc(/C=C/C(=O)Nc2ccc(C(N)=O)cc2)cc1`, the inhibition is 10.9%.
`COc1ccccc1/C=C/C=c1\sc2nc(=O)c(Cc3ccccc3)nn2c1=O`: the inhibition is 0.1%.
In the case of `O=C(Nc1ccc(-n2nncc2-c2ccco2)cc1)c1cc2ccccc2oc1=O`, the inhibition was 9.4%.
For the compound `O=C(Cc1cc(=O)oc2cc(O)ccc12)NCC1CCC(C(=O)O)CC1` (stereo not given), the inhibition was 44.1% (active).
For the compound `S=c1[nH]nc(-c2cc(-c3ccccc3)n[nH]2)n1/N=C/c1ccc(Br)s1`, the inhibition was -6.25%.
In the case of `Cc1ccc(C(=O)Nc2ccccc2C(=O)N2CCN(c3ccccc3)CC2)cc1`, the inhibition was -8.05%.
Regarding `CCC(C)(C)C1CCc2c(sc(NC(=O)c3ccccc3C(=O)O)c2C#N)C1` (stereo not given), the inhibition was 7.6%.
Turning to `COc1ccc(Br)cc1CNc1ccc(O)cc1`, the inhibition is -15.2%.
On to `COc1ccc(/C=C2/C(=O)N(c3ccccc3)N=C2C)cc1OC`, for which the inhibition was -0.35%.
`CC1CCN(Cc2cc(=O)oc3cc(O)c(Cl)cc23)CC1`: the inhibition is 50.5% (active).
Regarding `N#CCCN(Cc1cccnc1)C(=S)NC1CC2C=CC1C2` (stereo not given), the inhibition was -9.75%.
Turning to `CN(C)/C=N/c1nc2nccc(-c3ccc(F)cc3)n2n1`, the inhibition is 37.5% (active).
Regarding `CCOc1cc(NC(=S)NCc2ccco2)c(OCC)cc1NC(=O)CC`, the inhibition was -7.1%.
With `C/C(=N\OCc1nc2ccccc2c(=O)n1/N=C/c1cc([N+](=O)[O-])ccc1O)c1ccccc1` the figure was -16.2%; with `Oc1cccc(C=NCc2ccccc2)c1O`, -0.8%.
Take `O=C1c2nc3cc(-c4ccco4)[nH]n3c(=O)c2CN1C1CCCCC1`: the inhibition was 29.8%.
With `COc1cccc(/C=N\NC(=O)C2=NNC(=O)C2C)c1O` (stereo not given) the figure was 24.4%; with `O=C(Nc1ccc(Cl)c(Cl)c1)Nn1cnnc1`, 41.3% (active); with `CN(C(=S)Nc1cccnc1)c1ccc(O)cc1`, 5.3%.
On to `CCCCNC(=O)Oc1c(Br)cc2sc(=O)oc2c1Br`, for which the inhibition is 7.5%.
With `OC(COc1ccccc1)CSc1ncn[nH]1` (stereo not given) the figure was 14.6%; with `Cc1[nH]n(-c2ccccc2)c(=O)c1/C=N/N(C)c1ccccc1`, -31.9%.
Consider `O=C(O)/C=C/C(=O)Nc1ccc2c(c1)NC(=O)CO2`, for which the inhibition is -0.95%.
Regarding `O=[N+]([O-])c1cc2c(cc1/C=N/n1c(-c3ccccn3)n[nH]c1=S)OCO2`, the inhibition was 0.15%.
Regarding `O=C(N/N=C/c1ccc(F)cc1)c1cc(-c2ccco2)nc2ccccc12`, the inhibition is 13%.
As to `CCC(NC(=O)Cc1c(C)c2c(cc(C)c3c(C)c(C)oc32)oc1=O)C(=O)O` (stereo not given), the inhibition is 51.6% (active).
In the case of `CCN(CC)S(=O)(=O)c1ccc(O)c(NC(=O)c2cc(-c3cc(OC)c(OC)c(OC)c3)nc3ccccc23)c1`, the inhibition is 16.9%.
In the case of `O=C(Nc1nc(-c2ccccc2)cs1)c1ccccc1NS(=O)(=O)c1ccc(F)cc1`, the inhibition is 9.2%.
On to `Cc1cccc(NC(=O)/C(C#N)=C/c2cn(CC(=O)NCc3ccco3)c3ccccc23)c1C`, for which the inhibition was 13.7%.
Turning to `COc1ccc2c(c1)Cc1sc(NC(=O)c3ccccc3)nc1-2`, the inhibition is 13.9%.
On to `O=C(/C=C/c1ccco1)NC(=S)Nc1cc(-c2nc3ccccc3s2)ccc1Cl`, for which the inhibition is 3.15%.
With `Cn1c(C(=O)N2COCC2(C)C)cc2c(=O)n3ccccc3nc21`, the inhibition is 55.8% (active).
Regarding `O=C(NNc1cc(N2CCOCC2)nc(N2CCOCC2)n1)c1ccc(Cl)c(Cl)c1`, the inhibition was -6.9%.
Consider `COc1cccc(NS(=O)(=O)c2ccc3c(c2)C2C=CCC2C(c2ccc(C(=O)O)cc2)N3)c1` (stereo not given), for which the inhibition is 8.05%.
On to `NC(=O)CC(NC(=O)Cc1ccc(Br)cc1)c1ccc(NCCOc2ccccc2)c([N+](=O)[O-])c1` (stereo not given), for which the inhibition was 7.3%.
Then `N=c1c(S(=O)(=O)c2ccc(Cl)cc2)cc2c(=O)n3ccccc3nc2n1Cc1ccco1`, with -23.2%; and `COc1ccc(-n2c(NC(=O)c3ccc(Br)o3)c(C#N)c3nc4ccccc4nc32)cc1`, with 12.1%.
With `Cc1cc(=O)n2[nH]c(N)c(N=Nc3ccccc3)c2n1` the figure was -13.8%; with `Cc1ccc(/C=c2\sc3nc(-c4ccco4)nn3c2=O)o1`, -1.1%; with `CCOC(=O)Cn1c2ccc(OC)cc2c2nc3ccccc3nc21`, 53.6% (active).
With `COc1ccc2c(c1)CC/C(=C\C=C\c1ccccc1)C2=O` the figure was 6.1%.
For the compound `O=C(/C=C/c1ccco1)NC(=S)Nc1ccc(O)c(-c2nc3ccccc3s2)c1`, the inhibition is 9.4%.
Then `Cc1ccc(/C=C2/SC(=S)N(c3ccc(S(=O)(=O)Nc4nccs4)cc3)C2=O)cc1`, with -9.3%.
Then `Cc1cccc2nc(-c3ccco3)c(Nc3ccc4c(c3)OCO4)n12`, with -6.85%; and `Cc1cc2c(NC(=O)Nc3ccccc3)cccc2nn1`, with -6.1%.
`NNC(=O)c1oc2nc(-c3cccs3)cc(-c3ccco3)c2c1N`: the inhibition was 12.8%.
`CN(NC(=O)c1ccc(Cl)cc1)c1ncc(C(F)(F)F)cc1Cl`: the inhibition was 4.95%.
For the compound `S=c1[nH]nc(-c2cc(-c3ccco3)[nH]n2)n1-c1cccc2ccccc12`, the inhibition was -16.1%.
With `CC(=O)C1=C(C)OC2(O)c3ccccc3C(=O)C12O` (stereo not given), the inhibition was -21.7%.
Take `Nc1c(C(=O)Nc2ccc(F)cc2)sc2nc(-c3ccco3)ccc12`: the inhibition was 47% (active).
On to `COc1ccc(S(=O)(=O)C(C#N)c2nc3ccccc3nc2N2CCCCC2)cc1` (stereo not given), for which the inhibition is -7.95%.
On to `Cn1nccc1NC(=O)Nc1cccc(Br)c1`, for which the inhibition was 46.4% (active).
For `Cc1c(C(=O)c2ccc(F)cc2F)c2ccccn2c1CCC#N`, the inhibition was 17.8%.
As for `Cc1cccn2c(=O)c3cc(S(=O)(=O)c4ccccc4)c(=N)n(Cc4ccco4)c3nc12`, the inhibition is 5.25%.
Take `COc1cc2c(C#N)c(N3CCN(c4ccccc4OC)CC3)nc(N)c2c(N)n1`: the inhibition is 16.6%.
Then `O=C(NNc1cc(N2CCCC2)nc(N2CCCC2)n1)c1ccc([N+](=O)[O-])cc1`, with -2.1%.
As to `O=C1C=C(N2CCOCC2)c2ccccc2C1=O`, the inhibition is 51.9% (active).
Turning to `COCCNC(=O)Nc1ccc2nc(-c3ccco3)c(-c3ccco3)nc2c1`, the inhibition was 52.4% (active).
Consider `COC1=C(Nc2ccccc2OC)C(=O)c2ccccc2C1=O`, for which the inhibition is -37.9%.
With `O=C(Nc1nnc(-c2ccccc2SCc2ccccc2F)s1)Nc1ccccc1F` the figure was 0.75%; with `CC(C)c1ccc(NC(=O)C[n+]2ccn(C3=C([O-])c4ccccc4C3=O)c2)cc1`, -10.2%.
Regarding `CC(=O)c1sc2nc(-c3ccco3)ccc2c1N`, the inhibition is 48.3% (active).
As to `Cc1ccc(S(=O)(=O)C(C#N)c2nc3ccccc3nc2N2CCCC2)cc1` (stereo not given), the inhibition is -7.1%.
In the case of `CCOCCCNC1=C(Cl)C(=O)c2ccccc2C1=O`, the inhibition was -7.4%.
Regarding `O=c1[nH]cc(I)cc1I`, the inhibition is -3.65%.

These data come from PubChem BioAssay AID2069 (Sanford-Burnham Center for Chemical Genomics, 2009).
